Reference: PubChem BioAssay (NCATS)
Inconclusive results are not listed. Where a call stands in place of a potency, no number is given. Calls of active or inactive are those of the source. The call rests on the fitted dose curve; in most records, active means well fitted curve in the direction sought with a large enough effect; inconclusive means small, poorly fitted or top-dose-only effect, or another doubt; inactive means no such curve, though single readings can be large; an effect the other way counts as inactive or inconclusive.

assay: qHTS for compounds that reverse cellular toxicity of Amyloid beta (A-beta) peptide in yeast: LOPAC Validation Assay (AID 720559); conditions: yeast expressing A-beta; Potency: rescue of growth toxicity; series mostly up to 46.1 µM; further: potency means the concentration at half of the fitted maximal effect
How it was run: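 OD600 growth readout after 48 hr at 30 C; A-beta-toxic yeast plus pinned compounds in medium. Normalization: DMSO = negative, equimolar FeCl3 + clioquinol = positive.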

Row | Compound | Potency
1 | CN(C)CCCO[C@@H]1[C@H]2OC(C)(C)O[C@H]2O[C@@H]1[C@H](O)CO | inactive
2 | Nc1ncnc2c1ncn2[C@@H]1O[C@H](COP(=O)(O)OP(=O)(O)OP(=O)(O)OP(=O)(O)OC[C@@H]2O[C@H](n3cnc4c(N)ncnc43)[C@@H](O)[C@H]2O)[C@@H](O)[C@H]1O | 8.2 µM (active)
3 | CCCCCCCC/C=C\CCCCCCCC(=O)NCCO | inactive
4 | NCCCCC(=O)O | inactive
5 | CC(C)(C=O)Cc1cc(C(C)(C)C)c(O)c(C(C)(C)C)c1 | inactive
6 | C[N+]1(C)C2CC(OC(=O)[C@H](CO)c3ccccc3)CC1C1OC12 (some centres undefined) | inactive
7 | NO | inactive
8 | N#C/C(=C\c1ccc(O)c(O)c1)C(=O)NCc1ccccc1 | inactive
9 | NC[C@@H]1O[C@H](C23CC4CC(CC(C4)C2)C3)Cc2c1ccc(O)c2O | inactive
10 | COc1cc(OC)c(/C=C2/C(=O)Nc3ccccc32)c(OC)c1 | inactive
11 | OCC1O[C@H]([S-])[C@H](O)[C@@H](O)[C@@H]1O.[Au+] (some centres undefined) | inactive
12 | CC1OC1P(=O)(O)O (centres undefined) | inactive
13 | Oc1ccc(C2CNCc3sccc32)cc1O (centres undefined) | inactive
14 | CN1[C@@H](CC(=O)c2ccccc2)CCC[C@H]1C[C@H](O)c1ccccc1 | inactive
15 | Oc1cc2c(cc1O)CN(C(=S)NCCc1ccc(Cl)cc1)CCC2 | inactive
16 | NC(=S)c1ccc[n+]([C@@H]2O[C@@H](COP(=O)([O-])OP(=O)(O)OC[C@H]3O[C@@H](n4cnc5c(N)ncnc54)[C@H](OP(=O)(O)O)[C@@H]3O)C(O)C2O)c1 (some centres undefined) | inactive
17 | CC1CN(S(=O)(=O)c2cccc3cnccc23)CCN1 (centres undefined) | inactive
18 | CNCC[C@H](Oc1ccc(C(F)(F)F)cc1)c1ccccc1 | inactive

Row | Compound | Potency
19 | NC(=O)C(=O)O | inactive
20 | NC(N)=NC(=O)c1nc(Cl)c(N2CCCCCC2)nc1N | inactive
21 | CN(C)c1nc2c(Br)c(Br)c(Br)c(Br)c2[nH]1 | inactive
22 | O=C(/C=C/c1ccc(O)cc1)c1ccc(O)cc1O | inactive
23 | CCCn1c(=O)c2[nH]c(-c3ccc(OCC(=O)NCCN)cc3)nc2n(CCC)c1=O | inactive
24 | NCCCCCCCCCCN | inactive
25 | CC(C)CC(NP(=O)(O)O[C@@H]1O[C@@H](C)[C@H](O)[C@@H](O)[C@H]1O)C(=O)NC(Cc1c[nH]c2ccccc12)C(=O)O (some centres undefined) | inactive
26 | CN=c1nc(-c2ccccc2)n(-c2ccccc2)s1 | inactive
27 | COc1ccccc1CNCCCCCCNCCCCCCCCNCCCCCCNCc1ccccc1OC | inactive
28 | N#C/C(=C\c1ccc(O)c(O)c1)C(=O)c1ccc(O)c(O)c1 | inactive
29 | CNC(=O)[C@H]1O[C@@H](n2cnc3c(NCc4cccc(I)c4)ncnc32)[C@H](O)[C@@H]1O | inactive
30 | COC1=C(OC)C(=O)c2ccccc2C1=O | inactive
31 | Cc1ccc(C(=O)O[C@H](C(=O)O)[C@@H](OC(=O)c2ccc(C)cc2)C(=O)O)cc1 (tested in a mixture with another compound) | inactive
32 | O=C(O)CC1CC(c2ccccc2)=NO1 (centres undefined) | inactive
33 | C=CC(C)=C[C@@]1(C)SC(=O)C(C)=C1O | inactive
34 | COC(=O)c1c(C)[nH]c(C)c1C(=O)c1ccccc1Cc1ccccc1 | inactive
35 | O=C(O)CNC(=O)C(CS)Cc1ccccc1 (centres undefined) | inactive
36 | N#C/C(=C\c1ccc(-c2cc(Cl)ccc2Cl)o1)C(=O)Nc1cccc2ncccc12 | inactive

assay: qHTS for Activators of Parkin Expression: LOPAC Validation Assay (NLuc Reporter) (AID 720572); conditions: Parkin promoter NanoLuc reporter cells, luminescence; series mostly up to 46.1 µM
How it was run: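 Cells harboring the Parkin-promoter coincidence reporter were treated for 24 h at seven concentrations. NLuc output was measured sequentially after the FLuc channel and scaled between DMSO and positive control values.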

Row | Compound | Potency
37 | CN(C)CCCO[C@@H]1[C@H]2OC(C)(C)O[C@H]2O[C@@H]1[C@H](O)CO | inactive
38 | Nc1ncnc2c1ncn2[C@@H]1O[C@H](COP(=O)(O)OP(=O)(O)OP(=O)(O)OP(=O)(O)OC[C@@H]2O[C@H](n3cnc4c(N)ncnc43)[C@@H](O)[C@H]2O)[C@@H](O)[C@H]1O | inactive
39 | CCCCCCCC/C=C\CCCCCCCC(=O)NCCO | inactive
40 | NCCCCC(=O)O | inactive
41 | CC(C)(C=O)Cc1cc(C(C)(C)C)c(O)c(C(C)(C)C)c1 | inactive
42 | C[N+]1(C)C2CC(OC(=O)[C@H](CO)c3ccccc3)CC1C1OC12 (some centres undefined) | inactive
43 | NO | inactive
44 | N#C/C(=C\c1ccc(O)c(O)c1)C(=O)NCc1ccccc1 | inactive
45 | COc1cc(OC)c(/C=C2/C(=O)Nc3ccccc32)c(OC)c1 | inactive
46 | CC1OC1P(=O)(O)O (centres undefined) | inactive
47 | Oc1ccc(C2CNCc3sccc32)cc1O (centres undefined) | inactive
48 | CN1[C@@H](CC(=O)c2ccccc2)CCC[C@H]1C[C@H](O)c1ccccc1 | inactive
49 | NC(=S)c1ccc[n+]([C@@H]2O[C@@H](COP(=O)([O-])OP(=O)(O)OC[C@H]3O[C@@H](n4cnc5c(N)ncnc54)[C@H](OP(=O)(O)O)[C@@H]3O)C(O)C2O)c1 (some centres undefined) | inactive
50 | CNCC[C@H](Oc1ccc(C(F)(F)F)cc1)c1ccccc1 | inactive
51 | NC(=O)C(=O)O | inactive
52 | O=C(/C=C/c1ccc(O)cc1)c1ccc(O)cc1O | inactive
53 | CCCn1c(=O)c2[nH]c(-c3ccc(OCC(=O)NCCN)cc3)nc2n(CCC)c1=O | inactive
54 | NCCCCCCCCCCN | inactive
55 | CN=c1nc(-c2ccccc2)n(-c2ccccc2)s1 | inactive
56 | COc1ccccc1CNCCCCCCNCCCCCCCCNCCCCCCNCc1ccccc1OC | inactive
57 | N#C/C(=C\c1ccc(O)c(O)c1)C(=O)c1ccc(O)c(O)c1 | inactive
58 | CNC(=O)[C@H]1O[C@@H](n2cnc3c(NCc4cccc(I)c4)ncnc32)[C@H](O)[C@@H]1O | inactive
59 | COC1=C(OC)C(=O)c2ccccc2C1=O | inactive
60 | Cc1ccc(C(=O)O[C@H](C(=O)O)[C@@H](OC(=O)c2ccc(C)cc2)C(=O)O)cc1 (tested in a mixture with another compound) | inactive
61 | O=C(O)CC1CC(c2ccccc2)=NO1 (centres undefined) | inactive
62 | COC(=O)c1c(C)[nH]c(C)c1C(=O)c1ccccc1Cc1ccccc1 | inactive
63 | O=C(O)CNC(=O)C(CS)Cc1ccccc1 (centres undefined) | inactive
64 | N#C/C(=C\c1ccc(-c2cc(Cl)ccc2Cl)o1)C(=O)Nc1cccc2ncccc12 | inactive
